Screens as filed in PubChem.
In the library only some 4.1% were active in any assay of this set; here they are far more common.
ssDAF12 agonist = S. stercoralis DAF-12 activation, primary screen. HEK293 ssDAF-12/GRIP1 lit1-tk-luc reporter, luminescence; % of 3 µM dafachronic acid response. activation, % at 6.8 µM. 370,000 compounds, 1% hits;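 active = activation above the mean over all tested compounds plus 3 SD, cut at about 0.9% in these data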
hgDAF-12 ag = activates the H. glycines DAF-12 receptor ligand-binding domain; HEK293 GAL4-hgDAF12 UAS-luciferase reporter, agonist luminescence; normalized to butyrate control; activation, % at 6.8 µM; 370,000 compounds, 1.8% hits;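 active = activation above a cutoff set at the mean of all screened compounds plus 3 SD, cut at about 10% in these data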
DAX1 inh-1 = inhibits human nuclear receptor DAX1. P51843. HEK293 Gal4-DAX1 luciferase reporter, luminescence. inhibition, % at 6.75 µM. 340,000 compounds, 0.99% hits;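 active = inhibition above the mean over all tested compounds plus 3 SD, cut at about 4.2% in these data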;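 also: inhibition shows as a rise in luminescence from relieved DAX1 repression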
Target sequence (P51843 207-470 limits assumed): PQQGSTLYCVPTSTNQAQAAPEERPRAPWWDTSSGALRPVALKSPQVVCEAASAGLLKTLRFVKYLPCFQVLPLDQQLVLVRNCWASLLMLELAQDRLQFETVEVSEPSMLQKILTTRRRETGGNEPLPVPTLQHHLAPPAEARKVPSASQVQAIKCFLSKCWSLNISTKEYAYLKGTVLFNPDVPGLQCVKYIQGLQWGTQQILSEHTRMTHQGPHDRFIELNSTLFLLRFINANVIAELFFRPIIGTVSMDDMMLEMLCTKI
DAX1 inh-2 = inhibitors of DAX1 repression of SF-1 activated StAR promoter; HEK293T StAR-luciferase reporter, SF-1/DAX-1 repression relief; inhibition, % at 6.8 µM; 370,000 compounds, 1.1% hits;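 active = inhibition above the mean over all tested compounds plus 3 SD, cut at about 3.6% in these data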;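 also: higher inhibition means more luminescence from relief of DAX-1 repression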
hcDAF12 agonist = activates DAF-12 receptor from parasite H. contortus | AID 652067 | 370,000 compounds, 1.4% hits | HEK293 hcDAF-12 lit1-tk-luc reporter, luminescence; 0% DMSO, 100% Δ7-dafachronic acid | activation, % at 6.8 µM;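 active = activation above the mean of all tested compounds plus 3 SD, cut at about 5.5% in these data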
Hits are given with their value; n = inactive; x = no result shown.

SMILES	ssDAF12 agonist	hgDAF-12 ag	DAX1 inh-1	DAX1 inh-2	hcDAF12 agonist
COc1ccc(C(=O)Cc2nnc(C)s2)cc1	n	n	4.8	n	n
Cc1cc(C)c2c(N)c(C(=O)Nc3ccccc3F)sc2n1	n	10.9	5.3	n	n
CSC(=S)N/N=C/c1ccc(N(C)C)cc1	n	n	n	n	n
Clc1ccc(-c2nc3c4ccccc4ccn3c2Cc2cccc(Cl)c2)cc1	n	n	x	n	5.9
CCOC(=O)CC[C@@H]1CC[C@]2(CCCN(C(=O)c3ccc4ccccc4n3)C2)O1	n	n	x	n	n
CCN(CC)CCOC(=O)c1ccc(NC(=O)CCCN2C(=O)/C(=C\c3cccs3)SC2=S)cc1	n	n	n	6.8	n
CS(=O)(=O)N1N=C(c2ccc(Br)cc2)CC1c1ccc2c(c1)OCO2 (stereo unspecified)	x	x	n	x	x
CN(C)c1nc(Cl)nc(NCCOc2ccccc2)n1	n	n	4.3	n	n
COc1ccc(NC(=O)N2CCCc3ccccc32)cc1	n	n	n	n	n
CCOC(=O)c1c(C)[nH]c(C(C)=NNC(=O)c2cccs2)c1C	n	12	n	4.0	n
Cc1ccccc1CN1CCCCC(NC(=O)Cc2cccs2)C1=O (stereo unspecified)	n	n	x	n	n
Cc1cccc(C(=O)OCC(=O)c2ccc3c(c2)OCO3)c1O	n	n	n	3.9	n
Cc1ccc(OCC(=O)Nc2cccc(C)n2)c(C)c1	n	10.8	n	n	n
CCN(CC)C(=O)CC[C@H]1CC[C@]2(CCCN(Cc3ccccn3)C2)O1	n	n	x	n	n
CC1(C(=O)NS(=O)(=O)C2CC2)CCN(C(=O)c2ccccc2C(F)(F)F)C1 (stereo unspecified)	n	n	x	n	n
CCCC[C@H]1C2CC(OC(=O)Nc3ccc4c(c3)OCO4)C(C2)[C@H]2CCCCN21 (stereo partly specified)	n	n	x	n	n
COc1cccc(C(=O)NCCS(=O)(=O)NCCc2ccccc2)c1	n	n	n	4.0	n
COc1ccc(C(=O)CC(=O)c2ccc(OC)cc2)cc1	n	n	n	n	n
CC1(C)CC(=O)C(C2C3=C(CC(C)(C)CC3=O)Oc3c(Br)cc(Br)cc32)=C(O)C1 (stereo unspecified)	n	11	n	n	n
Cc1cc(C)c(C#N)c(SCC(=O)Nc2cc(C)on2)n1	n	10.5	n	n	n
CC1CCCCC1N(C(=O)c1cc(C2CC2)on1)C1CCCCCC1 (stereo unspecified)	n	n	x	n	n
CCc1nnc(NC(=O)c2cccc(OC)c2)s1	n	n	n	3.9	n
Cc1cc(NC(=O)C(C)Sc2nc(-c3cccs3)nc3ccccc23)no1 (stereo unspecified)	n	n	4.5	n	n
CCOC(=O)[C@]12CCCC=C1N(CCCOC)C(=O)[C@@H]2CC(=O)NCc1cccc(C(F)(F)F)c1	n	n	x	n	n
CC(=O)Nc1ccc2ccccc2c1	x	x	n	x	x
SMILES	ssDAF12 agonist	hgDAF-12 ag	DAX1 inh-1	DAX1 inh-2	hcDAF12 agonist
COc1ccc(C(=O)CC(=O)c2ccccc2)cc1	n	11.0	x	n	n
C/C(CC(=O)Nc1ccc2c(c1)OCCO2)=N\NC(=O)c1cccc(O)c1	n	n	6.4	n	n
Cc1c(NC(=O)c2ccc(NS(=O)(=O)c3ccc(F)c(F)c3)cc2)c(=O)n(-c2ccccc2)n1C	n	n	n	3.7	n
NNc1ncnc2c1cnn2-c1ccccc1	n	n	n	n	n
O=C(CCCc1ccccc1)NC1CC1	n	n	n	n	5.7
O=C(Nc1cnc2sccn2c1=O)c1ccccc1Cl	n	n	n	3.9	n
Nc1cc(N)nc(SCc2ccccc2)n1	n	n	n	n	n
O=C1CCC[C@H]2C[C@H](NCc3ccc(Cl)c(Cl)c3)CC[C@]23CCCN13	n	n	x	x	n
Cc1ccc(NC(=O)c2nnn(-c3ccc4c(c3)OCCO4)c2N)cc1	n	n	n	n	n
CC(C)(C)c1ccc(CNc2nc(-c3ccccn3)nnc2-c2ccccc2)cc1	n	n	x	x	n
Cc1cc2nc(-c3ccc(Cl)cc3)c(CC(C)(C)C)n2c(C)c1Br	n	n	x	n	n
COc1ccc(C(=O)O/N=C(\C)c2nccs2)cc1	n	n	n	n	n
COc1ccc(OC)c(Cc2nnc(CCC(=O)N3CCN(C4CCCC4)CC3)o2)c1	n	n	n	3.7	n
COC(=O)[C@]12C[C@H](CC(=O)NCCCCc3ccccc3)C(=O)N(Cc3cccc4ccccc34)C1=C[C@H](COCc1ccccc1)O[C@@H]2C	n	n	x	n	n
COc1cccc(N2CCN(CC(=O)N(C)Cc3ccccc3Cl)CC2)c1	n	n	x	n	n
COc1ccc(CCC(=O)Nc2sccc2C#N)cc1	n	12	x	n	n
COc1ccc(C(=O)N(C)[C@H]2C[C@H]3c4[nH]c5cccc(-c6ccccc6)c5c4CCN3C[C@H]2[C@H](C)O)cc1	n	n	x	n	n
COc1ccc2[nH]c3c(c2c1)CCN1C(=O)N([C@@H](C)C(=O)NCC2CCCO2)C(=O)[C@]31C (stereo partly specified)	n	n	5.7	n	n
Cc1cc(N2CCN(C(=O)Oc3ccc(-c4ccccc4)cc3)CC2)c2ccccc2n1	n	n	x	n	n
O=C(CSC1CC(=O)N(c2ccc(C(=O)O)cc2)C1=O)Nc1ccc(Cl)cc1 (stereo unspecified)	n	n	6.5	n	n
O=C(NC1CC1)c1ccc2c(Cl)c3c(nc2c1)CCCC3	n	11	n	n	n
CCc1ccc(-c2ccc(C(=O)C(F)(F)F)[nH]2)cc1	n	13	n	n	n
CCOc1ccccc1-c1ccc(C(=O)NCc2ccccc2)o1	n	n	7.3	n	n
O=C(O)CCSc1nc2ccccc2n1-c1ccccc1	n	n	n	n	6.0
Nc1ncnc2c1ncn2[C@@H]1O[C@H](C(=O)N[C@H]2c3ccccc3C[C@H]2OC=O)[C@@H](O)[C@H]1O	n	n	x	n	n
SMILES	ssDAF12 agonist	hgDAF-12 ag	DAX1 inh-1	DAX1 inh-2	hcDAF12 agonist
Cc1cccc(CNC(=O)c2ccc3nc(Cc4ccccc4F)oc3c2)n1	n	11	n	3.7	n
COc1ccc(C)cc1NC(=O)CSc1nnc(-c2n[nH]c3c2CCC3)n1N	n	n	x	n	n
Cc1cc(NC(=O)c2c(F)cccc2Cl)n(-c2nc3ccccc3[nH]2)n1	n	n	n	n	n
CC1CC(CC(=O)NNc2nc(-c3ccccc3)cs2)C(=O)O1 (stereo unspecified)	n	n	6.1	n	n
CCN1CCN(Cc2ccc(NC(=O)Nc3ccccc3OC)cc2)CC1	n	11.7	n	n	n
COc1ccccc1NC(=S)NNC(=O)c1ccccc1Br	1.3	n	n	n	n
CC(=O)Nc1sc2c(c1C(c1cccc(Cl)c1)N1CCN(CCO)CC1)CCCC2 (stereo unspecified)	n	n	4.9	n	n
COc1ccccc1N1CCN(S(=O)(=O)c2ccccc2)CC1	n	n	n	n	n
COC(=O)[C@]12CCCCC=C1N(Cc1ccco1)C(=O)[C@H](CC(=O)NCc1cccc3ccccc13)C2	n	n	x	n	n
NC(=O)C1CC(=O)N(c2ccc(OCc3ccc(F)cc3)cc2)C1 (stereo unspecified)	n	n	4.7	n	n
CC(C)(C)C(=O)NC1CCCCN(Cc2ccc(Cl)cc2)C1=O (stereo unspecified)	n	n	x	n	n
